MK inhibit = S. pneumoniae MK inhibitors, primary screen, biochemical, PK/LDH-coupled NADH absorbance. mevalonate kinase [Streptococcus pneumoniae D39]. purified MK, PK/LDH-coupled NADH absorbance 340 nm. inhibition, % at 10 µM. 65,000 compounds, 0.48% hits;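 active = ranked among the strongest by inhibition in the single 10 µM screen, a fixed top-ranked set picked for dose follow-up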
PMK inhibit = S. pneumoniae PMK inhibitors, primary screen, biochemical, mevalonate pathway, pilot trial included. phosphomevalonate kinase (Streptococcus pneumoniae D39). purified PMK, PK/LDH-coupled NADH absorbance 340 nm. inhibition, % at 10 µM. 65,000 compounds, 0.49% hits. AID 539, 2006;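 active = top-ranked compounds by inhibition in the single 10 µM screen, taking a fixed number of the strongest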
Autofluor 339 = intrinsic fluorescence of library compounds, ex339/em460 – biochemical, MLSMR library, data from DPM-DC assay, artefact control, profiling panel. compound autofluorescence, ex339/em460 nm, NADH buffer; hits give high values; 1 = no-compound wells, NADH background. fluorescence fold increase at 10 µM. 65,000 compounds, 5.5% hits. AID 709, 2007;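 active = at 10 µM, mean starting fluorescence two-fold or more over control wells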;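 also: signal is the first read of a kinetic run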
Spn DPM-DC inh = S. pneumoniae DPM-DC inhibitors, primary screen, biochemical, PK/LDH-coupled NADH fluorescence; diphosphomevalonate decarboxylase (Streptococcus pneumoniae D39); purified DPM-DC; calls only at 10 µM; 65,000 compounds, 0.49% hits; AID 556, 2006;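 active = the 320 compounds with the highest percent inhibition in the single-dose primary screen, excluding strongly autofluorescent ones, cut at about 32% in these data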;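 also: kinetic rate of NADH fluorescence loss reporting ADP formed by the decarboxylase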
Abs 340nm = compound light absorbance at 340 nm, profiling panel, artefact control, biochemical, MLSMR library, data from PS, PMK, MK assays; fold change at 10 µM; compound absorbance at 340 nm, fold over control; 65,000 tested, under 10 active; AID 708, 2007;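 active = at 10 µM dose, initial 340 nm absorbance at least 2 fold that of control wells; inactive = change under 2 fold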;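 also: initial absorbance extrapolated from kinetic A340 decline of NADH oxidation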
NADH coupling = inhibitors of PK/LDH coupling enzymes, profiling panel, artefact control, biochemical, MLSMR library | coupled PK/LDH NADH assays, four targets | IC50, µM (top dose mostly 10 µM) | 65,000 compounds, 0.02% hits | AID 774, 2007;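 active = single-dose screening hits from any of four coupled enzyme assays that gave an IC50 when retested across doses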;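 also: the DPM-DC format reads NADH fluorescence rather than 340 nm absorbance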
Numbers stand for hits; - = inactive; . = not tested or not shown; + = active, no number; ! = not confirmed by another sample. Only some compounds are listed: those with a hit (about 6.8% of all), similar ones and a draw of the others.

SMILES	MK inhibit	PMK inhibit	Autofluor 339	Spn DPM-DC inh	Abs 340nm	NADH coupling
O=C(NC1CC1)c1ccc(S(=O)(=O)NC2CCCCCC2)cc1	-	-	-	-	-	-
COc1ccc(NC(=O)CN2c3cccc4cccc(c34)S2(=O)=O)cc1	-	-	2.33	-	-	-
CC(NC(=O)c1ccco1)c1ccc2c(c1)OCCO2 (centres undefined)	-	-	-	-	-	-
CC(C)c1ccc(-c2nnn(Cc3nc4ccccc4s3)n2)cc1	-	-	-	-	-	-
O=c1oc2ccccc2cc1-c1cn2cccnc2n1	-	-	3.6	.	-	-
Cc1cccc(-n2c(=O)[nH]c3c(C(N)=O)nc(C(C)C)nc32)c1	-	-	5	.	-	-
CCOc1ccc(C(=O)O)cc1OC	-	-	-	+	-	-
CCC(NC(=O)c1ccccc1O)c1ccccc1 (centres undefined)	-	-	3.67	.	-	-
O=c1c2c3c(sc2n2cnnc2n1-c1ccccc1)N(Cc1ccccc1)CCC3	-	-	-	-	-	-
CCc1nc2c(n1O)CCc1nonc1-2	-	-	-	-	-	-
COC(=O)c1[nH]c2ccc(C)cc2c1NC(=O)C1=COCCO1	-	-	-	-	-	-
CC(=O)Oc1c(S(=O)(=O)c2ccc(C)cc2)c(C)nn1-c1ccccc1	-	-	-	-	-	-
CCOC(=O)CCCSc1nc2sc(C)c(C)c2c(=O)[nH]1	-	-	-	-	-	-
O=C(NCc1ccco1)c1cnc2n(c1=O)CCS2	-	-	-	-	-	-
CCCCOC(=O)Nc1cc(C(=O)OC)ccc1C(=O)OC	-	-	-	-	-	-
C=CCn1c(NC(=O)c2ccccc2)c(C#N)c2nc3ccccc3nc21	-	-	2.1	.	-	-
CCCCn1c2nc3ccccc3nc2c2c(=N)oc(C)nc21	-	-	2.2	.	-	-
CC1=C(C(=O)OCC2CCCO2)C(c2ccccc2)NC(=O)N1 (centres undefined)	-	-	-	-	-	-
CCc1ccc(S(=O)(=O)NCCc2cn3ccsc3n2)s1	-	-	-	-	-	-
COCC(C)NCc1ccc(C)cc1C (centres undefined)	52.0	-	-	-	-	-
COC(=O)C(C)Sc1nc(-c2ccc(OC)cc2)nc2c1c(=O)n(C)c(=O)n2C (centres undefined)	-	-	3.6	-	-	-
Nc1c(Br)cc(Br)c(N2CCCC2=O)c1Br	-	-	-	-	-	-
CCn1c(=NC(=O)CSC(C)=O)sc2ccccc21	-	-	-	-	-	-
CC1CCC(NC(=O)c2cc3c(s2)CS(=O)(=O)C3)CC1 (centres undefined)	-	-	-	-	-	-
O=C(Nc1ccc2nc(-c3cccs3)c(-c3cccs3)nc2c1)N1CCOCC1	-	-	2.5	+	-	-
SMILES	MK inhibit	PMK inhibit	Autofluor 339	Spn DPM-DC inh	Abs 340nm	NADH coupling
CCCCCCNC(=O)c1c(O)c2ccccc2[nH]c1=O	-	-	-	-	-	-
Cc1nc2ccccc2c2oc(C(=O)Nc3ccc4c(c3)OCCO4)cc12	-	-	2.1	.	-	-
CCCCCC(C(=O)O)C(C)CC(=O)NC1CCCCC1 (centres undefined)	-	-	-	-	-	-
COc1ccccc1-c1nnc(SCCN2CCOCC2)n1-c1ccc(C)cc1	-	-	-	-	-	-
CCN(CC)CCN1C(=O)c2ccccc2NC1c1cc(OC)c(OC)c(OC)c1 (centres undefined)	-	-	2.3	.	-	-
CCCCc1cc(=O)oc2c(CN3CCCC3)c(O)ccc12	-	-	2.4	.	-	-
CCOC(=O)CNc1c(-c2ccc(O)cc2)nc2ccc(Cl)cn12	-	-	-	-	-	-
C/C(NCc1cccnc1)=C(\C#N)C(=O)NCc1ccccc1	-	-	-	-	-	-
COCC(C)NC(=O)c1ccccc1OC(C)=O (centres undefined)	-	-	2.03	-	-	-
CCC(=O)c1cc(F)c(N2CCN(S(=O)(=O)c3ccc(C)cc3)CC2)cc1C	-	-	-	-	-	-
Cc1[nH]nc2c1C(c1cccc(O)c1)C1=C(CC(C)(C)CC1=O)N2 (centres undefined)	-	-	5	.	-	-
Cc1ccc(S(=O)(=O)N2CCOCC2)cc1C(=O)OCC(=O)N1CCc2ccccc2C1	-	-	-	-	-	-
Cc1ccc(S(=O)(=O)Nc2ccccc2C(N)=O)cc1	-	-	3.9	.	-	-
c1ccc2c(c1)nnn2Cc1nnc2sc(-c3ccc4c(c3)OCCO4)nn12	-	-	2.9	+	-	-
CCOc1ccc2nc(SCC(=O)N3CCCCCC3)c(C#N)cc2c1	-	-	-	-	-	-
CCCn1nnnc1NC(=O)CSc1ccc(Cl)cc1	-	-	-	-	-	-
Cc1cc(N2CCN(C(=O)c3ccco3)CC2)n2nc(-c3cccc(Cl)c3)cc2n1	-	-	-	+	-	-
CCOC(=O)N1CCC(NC(=O)c2cc3c(-c4cccc(OC)c4)nn(C)c3s2)CC1	-	-	3.9	-	-	-
Cc1cc(NC(=O)CSc2nnc(Cc3ccccc3)o2)no1	-	-	-	-	-	-
N#Cc1nc(-c2ccc(OCc3ccc(Cl)cc3)cc2)oc1N1CCOCC1	-	-	-	-	-	-
CCCCc1cc(=O)oc2c(CN3CCCC3)c(O)c(Cl)cc12	-	-	2.95	.	-	-
O=C(c1ccccc1)c1coc2ccc(O)c(CN3CCOCC3)c12	-	-	-	-	-	-
CCOc1ccc2[nH]c(=O)c(CN(Cc3cccnc3)C(=O)Nc3ccccc3OC)cc2c1	-	-	2.03	-	-	-
CC(C)Nc1oc(-c2cccc3ccccc23)nc1C#N	-	-	3.79	.	-	-
N#CC1=C(N)C(C#N)(C#N)[C@H](c2ccoc2)[C@H]2CN(Cc3ccccc3)CC=C12	-	-	2.3	-	-	-
SMILES	MK inhibit	PMK inhibit	Autofluor 339	Spn DPM-DC inh	Abs 340nm	NADH coupling
COCCOc1ccc(C(F)(F)F)cc1Nc1nc2ccccc2o1	-	-	-	-	-	-
Cc1ccc2oc(=O)c3cc(C(=O)NCc4ccco4)sc3c2c1	-	-	2	.	-	-
CCOC(=O)C1C(=O)CC(C)(O)C(C(=O)OCC)C1/C=C/c1ccccc1 (centres undefined)	-	-	-	-	-	-
O=C(NC1CC1)c1ccc2c(c1)ncn2C1CCCC1	-	28	-	-	-	-
N#Cc1cc2c(=O)n3ccccc3nc2n(CCN2CCOCC2)c1=O	-	-	3.9	.	-	-
CCOC(=O)N1CCN(S(=O)(=O)c2cc(OCC(N)=O)c(C)cc2Cl)CC1	-	-	-	-	-	-

Source: PubChem BioAssay
